Whole data set: some 81,000 sequences, median “one-hybrid fitness for binding NBS DNA” near -0.1, cut for the highest 2% near 0.36. The sample as a whole holds a higher share of the highest values than the screen did.
B1: Caulobacter ParB omega fusion; a variant is named by its letters at X, in order, B8GW30 (parent)
chain: MESVVVGEPGMSEGRRGLGRGLSALLGEVDAAPAQAPGEQLGGSREAPIEILQRNPDQPRRTFREEDLEDLSNSIREKGVLQPILVRPSPDTAGEYQIVAGERAWRAAQRAGLKTVPIMVRELDDLAVLEIGIIENVQRADLNVLEEALSYKVLMEKFERTQENIAQTIGKSXSHVANXMRLLXLPDEVQSYLVSGELTAXHARAIAAAADPVALAKQIIEGGLSVRETEALARKAPNLSAGKSKGGRPPRVKDTDTQALESDLSSVLGLDVSIDHRGSTGTLTITYATLEQLDDLCNRLTRGI

Variants of: B1
Assay: one-hybrid fitness for binding NBS DNA (the Noc-binding site; scaled: cognate 1, non-cognate 0); higher = stronger binding
Settings: with NBS DNA site
Outline: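 Bacterial one-hybrid selection in E. coli USO rpoZ- hisB- pyrF- with a HIS3 reporter carrying the site 19 bp from the promoter, screening Caulobacter ParB libraries with four specificity codons randomised (NNS). Cells grew 48 hours at 37°C on M9-minus-histidine plus 0.1 mM IPTG and 5 mM 3-AT. Plasmids before and after selection were Illumina-sequenced, three replicate libraries pooled, and variants under 10 reads dropped. Fitness is the log change in variant-to-wild-type read ratio, rescaled to cognate 1, non-cognate 0.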

| Variant | one-hybrid fitness for binding NBS DNA |
| --- | --- |
| CSWC | ≤ 0.2 |
| YYPG | ≤ 0.2 |
| WYCF | ≤ 0.2 |
| HGNS | ≤ 0.2 |
| FIMG | ≤ 0.2 |
| PPDN | ≤ 0.2 |
| GYQT | ≤ 0.2 |
| DTTS | ≤ 0.2 |
| TWKT | ≤ 0.2 |
| SACG | ≤ 0.2 |
| QLQH | ≤ 0.2 |
| QLHP | ≤ 0.2 |
| QLCR | 0.468 |
| QLHR | 0.519 |
| QLCP | ≤ 0.2 |
| QLLS | ≤ 0.2 |
| QLCD | ≤ 0.2 |
| QLLP | ≤ 0.2 |
| QLQR | 0.483 |
| QLLR | 0.415 |
| QLQD | ≤ 0.2 |
| QLHH | ≤ 0.2 |

| Variant | one-hybrid fitness for binding NBS DNA |
| --- | --- |
| LLRD | ≤ 0.2 |
| RCWE | ≤ 0.2 |
| ILMW | ≤ 0.2 |
| QNKK | ≤ 0.2 |
| WACV | ≤ 0.2 |
| ARFF | ≤ 0.2 |
| YTQC | ≤ 0.2 |
| KEGR | ≤ 0.2 |
| VEDR | ≤ 0.2 |
| QLGD | ≤ 0.2 |
| QLGN | ≤ 0.2 |
| QLGR | 0.496 |
| NTCV | ≤ 0.2 |
| LCVN | ≤ 0.2 |
| QIHK | ≤ 0.2 |
| QLHG | ≤ 0.2 |
| QIHN | ≤ 0.2 |
| QIHT | 0.425 |
| QTHG | 0.234 |
| QFHT | ≤ 0.2 |
| QTHT | 0.648 |
| QTHC | 0.248 |

| Variant | one-hybrid fitness for binding NBS DNA |
| --- | --- |
| QLHT | 0.393 |
| QPHT | ≤ 0.2 |
| QCHT | 0.551 |
| NTKL | ≤ 0.2 |
| YMTV | ≤ 0.2 |
| HSGS | ≤ 0.2 |
| THQS | ≤ 0.2 |
| HCNT | ≤ 0.2 |
| MGAT | ≤ 0.2 |
| QHHY | ≤ 0.2 |
| QAHT | 0.414 |
| QWHT | ≤ 0.2 |
| QHHK | ≤ 0.2 |
| QNHT | ≤ 0.2 |
| QHHT | 0.419 |
| QAHC | ≤ 0.2 |
| QAHF | ≤ 0.2 |
| QSHT | 0.429 |
| PYTI | ≤ 0.2 |
| TEKH | ≤ 0.2 |
| AHRE | ≤ 0.2 |
| QKDR | 0.425 |

| Variant | one-hybrid fitness for binding NBS DNA |
| --- | --- |
| QKNR | 0.747 |
| QKNC | 0.201 |
| QKNF | ≤ 0.2 |
| QKDF | ≤ 0.2 |
| SPCS | ≤ 0.2 |
| VPAP | ≤ 0.2 |
| YAMK | ≤ 0.2 |
| GQTK | ≤ 0.2 |
| INGE | ≤ 0.2 |
| QVQR | 0.368 |
| QVRS | 0.482 |
| QVRD | ≤ 0.2 |
| QVQN | ≤ 0.2 |
| QVYS | 0.202 |
| QVNS | 0.377 |
| QVND | ≤ 0.2 |
| QVNN | ≤ 0.2 |
| QVDS | ≤ 0.2 |
| QVQS | ≤ 0.2 |
| QVDR | ≤ 0.2 |
| QVNR | 0.465 |

— a collection of fitness landscapes (doi:10.1016/j.celrep.2020.107928)
